The OligoGym collection

What follows are sequences tested against ANKRD22 (assay: pooled miR-30 sensor sort-seq; sequence = guide strand). Details: shRNA.
Also: reference of the scale not given here.

Sequence	sensor-assay potency score (higher = more potent)
ATTAAAGCCATCTTGAACGTTG	-0.412
TAGCATTAACTTCGACGCCAGC	-1.11
TAGCATTCGTACAAGAGCCTCA	0.13
TTATTGTGGGGTCTGCACGGGC	-0.753
TTTTGAGGTTGACATTAGCATT	-1.7
TTTCTTCACAGCATAATGCAAG	-0.597
TTGTCTTTGATACCATGAGGAA	-1.48

The sequences below were run against ANKRD23 in the same assay as above. Details: shRNA.

Sequence	sensor-assay potency score (higher = more potent)
TTTTCCACATAGTAACAACAGC	-1.09
TTAAGATTCACTTTCTGGCGTT	-0.127
TAATTTGAAACGTACAGACGGT	0.00484
TCTTTCTCCACTTACCAACTGC	-0.293
TTATCCAGATTAAATCTGGTAC	-0.803
TTCCAATTTCAGCTTCTCCCGG	-0.86
AAATCTTTCAAGTTTCTTCTTC	0.216
TAGAGCAGCAGTAGCTTCATGG	-0.653
TGTCTCAGTCGCTTTTTCCGTC	-0.0673
TTCATGGCTTTGTAGCTGCCGT	-0.986
TTCTCCACTTACCAACTGCTGA	-0.872
TCTTTGAACCAAGTTTTCCAAG	-1.3

These sequences were tested against ANKRD40 in the same assay as above. Details: shRNA.

Sequence	sensor-assay potency score (higher = more potent)
TAACAGGTAAGAGACCACCTGA	-0.364
TTTTGTGGTAAGAATTTCTTTG	-0.767
TTCACTTATCATCAGAACCAGT	-0.41
TTGATCTGGATTAACACCCAGC	-0.194
TATCATCAGAACCAGTTCCAGC	-0.968
TTGGAGTCGAGCAACATCCTTG	-0.239
TAACTTTCTGATCTTCTCCACT	-1.02
TGATCTTCTCCACTTGATCTGG	-0.74
ATTATTTTCACTTATCATCAGA	-0.625
TCGAGCAACATCCTTGTCCTTC	-0.697
TTCCTTAACAGAGTATTGGGTA	0.698
TTGTCCTTCCTTAACAGAGTAT	-0.746

Each sequence was assayed against ANKRD53 in the same assay as above. Details: shRNA.

Sequence	sensor-assay potency score (higher = more potent)
TAGTAGAGAAATGTCCTGCCAT	-0.32
TTGCTAACATTCCACATTGTGG	-1.32
TTCATTTTCGTCATCTCACGGG	0.469
TTCATCGAATGTGTCACGCAGG	-0.608
TGATAGTAGAGAAATGTCCTGC	0.127
TTTCTGAGTGCCAGCTTCCGGA	-1.18
TTTCTGATAGCAGCTTCTCTGA	-1.05
TCTGATAGCAGCTTCTCTGAGA	-0.337
